# Records with an inconclusive call do not appear. Where a call stands in place of a potency, no number is given. Unmarked numbers belong to inactive results. Calls of active or inactive are those of the source. The call rests on the fitted dose curve; in most records, active means well fitted curve in the direction sought with a large enough effect in the repeat runs; inconclusive means weak or mixed curves; inactive means no such curve, though single readings can be large; an effect the other way counts as inactive or inconclusive.
# Experiments:
# [1] = qHTS RealTime-Glo MT Cell Viability Assay in HepG2 cells - 40 hour (AID 1224870); conditions: RealTime-Glo luminescence; series mostly up to 76.8 µM; further: nearly all actives have a fitted effect of over 50% in size; further: potency means the concentration at half of the fitted maximal effect
# Method in brief: (§1)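 HepG2 cells mixed with RealTime-Glo MT reagents (NanoLuc plus cell-permeant prosubstrate) were seeded at 600 cells/well, incubated 5 h at 37 C/5% CO2, then pinned with compounds in DMSO; nonlytic luminescence tracked viability during 40 h treatment.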
# [2] = A CellTox Green Cytotoxicity Assay to monitor cytotoxicity in HEK293 cells - 40 hour (AID 1224871); conditions: CellTox Green fluorescence; series mostly up to 76.8 µM; further: nearly all actives have a fitted effect of over 45% in size
# Method in brief: (§2)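 Cytotoxicity was tracked continuously in HEK293 cells by a DNA-binding dye excluded from viable cells. Compounds were transferred in DMSO 5 h after seeding; fluorescence was recorded at intervals up to 40 h.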
# [3] = qHTS RealTime-Glo MT Cell Viability Assay in HEK293 cells - 16 hour (AID 1224872); conditions: RealTime-Glo luminescence; series mostly up to 76.8 µM; further: top concentration of the series differs between compounds; nearly all actives have a fitted effect of over 50% in size
# Method in brief: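 Quantitative high-throughput screen of the Tox21 10K library in HEK293: cells and RealTime-Glo reagents plated together, compound added at 5 h, luminescence monitored through 40 h at 37 C.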
# [4] = qHTS RealTime-Glo MT Cell Viability Assay in HepG2 cells - 8 hour (AID 1224873); conditions: RealTime-Glo luminescence; series mostly up to 76.8 µM; further: nearly all actives have a fitted effect of over 55% in size
# Method in brief: as §1
# [5] = qHTS RealTime-Glo MT Cell Viability Assay in HEK293 cells - 40 hour (AID 1224874); conditions: RealTime-Glo luminescence; max response: hits give low values; further: nearly all actives have a fitted effect of over 50% in size
# Method in brief: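 Nonlytic bioluminescent viability monitoring. HEK293 at 600 cells/well with reagent; 5 h settle; compound transfer by pintool; plates held at 37 C and read at set time points.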
# [6] = A CellTox Green Cytotoxicity Assay to monitor cytotoxicity in HEK293 cells - 24 hour (AID 1224875); conditions: CellTox Green fluorescence; series mostly up to 76.8 µM; further: nearly all actives have a fitted effect of over 45% in size
# Method in brief: as §2
# [7] = qHTS RealTime-Glo MT Cell Viability Assay in HepG2 cells - 32 hour (AID 1224877); conditions: RealTime-Glo luminescence; series mostly up to 76.8 µM; further: nearly all actives have a fitted effect of over 55% in size; further: potency means the concentration at half of the fitted maximal effect
# Method in brief: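 Compound treatment began 5 h after plating HepG2 cells (600/well) with NanoLuc luciferase and prosubstrate. Plates stayed at 37 C for 40 h; luminescence was captured at six time points, 0 h through 40 h.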
# [8] = A CellTox Green Cytotoxicity Assay to monitor cytotoxicity in HepG2 cells - 24 hour (AID 1224878); conditions: CellTox Green fluorescence; series mostly up to 76.8 µM; further: nearly all actives have a fitted effect of over 45% in size; further: potency means the concentration at half of the fitted maximal effect
# Method in brief: (§3)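 Real-time, homogeneous cytotoxicity readout: dead-cell DNA staining by CellTox Green in HepG2 monolayers, fluorescence measured at timed intervals up to 40 h of continuous compound exposure.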
# [9] = A CellTox Green Cytotoxicity Assay to monitor cytotoxicity in HepG2 cells - 40 hour (AID 1224879); conditions: CellTox Green fluorescence; series mostly up to 76.8 µM; further: nearly all actives have a fitted effect of over 40% in size; further: potency means the concentration at half of the fitted maximal effect
# Method in brief: as §3
# [10] = A CellTox Green Cytotoxicity Assay to monitor cytotoxicity in HepG2 cells - 16 hour (AID 1224876); conditions: CellTox Green fluorescence; series mostly up to 76.8 µM; further: nearly all actives have a fitted effect of over 45% in size
# Method in brief: as §3
compound,measurement,setting,value
CC(C)CCCCCCc1ccc(OCCOCCO)cc1,Potency,[1],inactive
same,Potency,[2],inactive
same,Potency,[3],inactive
same,outcome,[4],inactive
same,max response,[5],2.16%
same,Potency,[6],inactive
same,Potency,[7],inactive
same,Potency,[8],inactive
same,Potency,[9],inactive
Cn1cnc2c(F)c(Nc3ccc(Br)cc3Cl)c(C(=O)NOCCO)cc21,Potency,[1],674 nM (active)
same,Potency,[2],inactive
same,Potency,[3],inactive
same,outcome,[4],inactive
same,max response,[5],-9.97%
same,Potency,[6],inactive
same,Potency,[7],535 nM (active)
same,Potency,[8],30.1 nM (active)
same,Potency,[9],37.9 nM (active)
C/C(=N\O)[C@@H](C)NCC(C)(C)CN[C@H](C)/C(C)=N/O,Potency,[1],inactive
same,Potency,[2],inactive
same,Potency,[3],inactive
same,outcome,[4],inactive
same,max response,[5],0.121%
same,Potency,[6],inactive
same,Potency,[7],inactive
same,Potency,[8],inactive
same,Potency,[9],inactive
CCCS(=O)c1ccc2nc(NC(=O)OC)[nH]c2c1 (stereo unspecified),Potency,[1],inactive
same,Potency,[2],inactive
same,Potency,[3],inactive
same,outcome,[4],inactive
same,Potency,[6],inactive
same,Potency,[10],inactive
same,Potency,[7],inactive
same,Potency,[8],inactive
same,Potency,[9],12000 nM (active)
O=C(Cl)c1cccc([N+](=O)[O-])c1,Potency,[1],inactive
same,Potency,[2],inactive
same,Potency,[3],inactive
same,outcome,[4],inactive
same,max response,[5],3.57%
same,Potency,[6],inactive
same,Potency,[7],inactive
same,Potency,[8],inactive
same,Potency,[9],inactive
NCCC(O)(P(=O)(O)O)P(=O)(O)O,Potency,[1],inactive
same,Potency,[2],inactive
same,Potency,[3],inactive
same,outcome,[4],inactive
same,max response,[5],3.89%
same,Potency,[6],inactive
same,Potency,[7],inactive
same,Potency,[8],inactive
same,Potency,[9],inactive
O=C(O[C@@H](C(=O)O)[C@@H](OC(=O)c1ccccc1)C(=O)O)c1ccccc1,Potency,[1],inactive
same,Potency,[2],inactive
same,Potency,[3],inactive
same,outcome,[4],inactive
same,Potency,[6],inactive
same,Potency,[10],inactive
same,Potency,[7],inactive
same,Potency,[8],inactive
same,Potency,[9],inactive
OCC(CBr)(CBr)CBr,Potency,[1],inactive
same,Potency,[2],inactive
same,Potency,[3],inactive
same,outcome,[4],inactive
same,Potency,[6],inactive
same,Potency,[10],inactive
same,Potency,[7],inactive
same,Potency,[8],inactive
same,Potency,[9],inactive
CN(C)CCOc1ccccc1Cc1ccccc1,Potency,[1],inactive
same,Potency,[2],inactive
same,Potency,[3],inactive
same,outcome,[4],inactive
same,Potency,[6],inactive
same,Potency,[7],inactive
CCC(=O)Nc1ccc(O)cc1,Potency,[1],inactive
same,Potency,[2],inactive
same,Potency,[3],inactive
same,outcome,[4],inactive
same,max response,[5],2.18%
same,Potency,[6],inactive
same,Potency,[7],inactive
same,Potency,[8],inactive
same,Potency,[9],inactive
CC(C)CC(=O)OCc1ccccc1,Potency,[1],inactive
same,Potency,[2],inactive
same,Potency,[3],inactive
same,outcome,[4],inactive
same,max response,[5],3.51%
same,Potency,[6],inactive
same,Potency,[7],inactive
same,Potency,[8],inactive
same,Potency,[9],inactive
Cc1ncc(CO)c(CN)c1O,Potency,[1],inactive
same,Potency,[2],inactive
same,Potency,[3],inactive
same,outcome,[4],inactive
same,max response,[5],4.15%
same,Potency,[6],inactive
same,Potency,[7],inactive
same,Potency,[8],inactive
same,Potency,[9],inactive
CO[Si](C)(C)OC,Potency,[1],inactive
same,Potency,[2],inactive
same,Potency,[3],inactive
same,outcome,[4],inactive
same,max response,[5],-0.595%
same,Potency,[6],inactive
same,Potency,[7],inactive
same,Potency,[8],inactive
same,Potency,[9],inactive
C[C@@H]1CN(c2c(F)c(F)c3c(=O)c(C(=O)O)cn(C4CC4)c3c2F)C[C@H](C)N1,"activity change, negative = cytotoxic",[1],1.26% [at 15.8 µM]
same,cytotoxicity increase,[2],-4.55% [at 15.8 µM]
same,"activity change, negative = cytotoxicity",[3],0.662% [at 15.8 µM]
same,"viability change, negative = cytotoxic",[4],-4.32% [at 15.8 µM]
same,max response,[5],10.3%
same,activity change,[6],"0.295% [at 15.8 µM, hits give high values]"
same,"activity change, negative = cytotoxic",[7],0.371% [at 15.8 µM]
same,cytotoxicity,[8],-13.2% [at 15.8 µM]
same,cytotoxicity increase,[9],-9.16% [at 15.8 µM]
CCCCc1ccc2nc(NC(=O)OC)[nH]c2c1,Potency,[1],inactive
same,Potency,[2],inactive
same,Potency,[3],inactive
same,outcome,[4],inactive
same,Potency,[6],inactive
same,Potency,[10],inactive
same,Potency,[7],inactive
same,Potency,[8],inactive
same,Potency,[9],338 nM (active)
c1ccc(CN(CC2=NCCN2)c2ccccc2)cc1,Potency,[1],inactive
same,Potency,[2],inactive
same,Potency,[3],inactive
same,outcome,[4],inactive
same,max response,[5],-19.9%
same,Potency,[6],inactive
same,Potency,[7],inactive
same,Potency,[8],inactive
same,Potency,[9],inactive

# — PubChem BioAssay (Tox21)
